# High-throughput results as filed in PubChem BioAssay.
# CYP2C9 activ – human CYP2C9 activators, primary screen, biochemical, luminescence | recombinant CYP2C9, luciferin-H conversion; hits give high values; factor 1 = untreated enzyme, 0 = blocked | activation factor at 5 µM | actives 1.4% (n = 96,000) | AID 1024, 2008;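 active means activation factor of 2 or more for CYP2C9 at a 5 µM dose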;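 further: 0 = sulfaphenazole-blocked wells and 1 = vehicle-only wells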
# Target sequence (P11712 whole entry, looked up): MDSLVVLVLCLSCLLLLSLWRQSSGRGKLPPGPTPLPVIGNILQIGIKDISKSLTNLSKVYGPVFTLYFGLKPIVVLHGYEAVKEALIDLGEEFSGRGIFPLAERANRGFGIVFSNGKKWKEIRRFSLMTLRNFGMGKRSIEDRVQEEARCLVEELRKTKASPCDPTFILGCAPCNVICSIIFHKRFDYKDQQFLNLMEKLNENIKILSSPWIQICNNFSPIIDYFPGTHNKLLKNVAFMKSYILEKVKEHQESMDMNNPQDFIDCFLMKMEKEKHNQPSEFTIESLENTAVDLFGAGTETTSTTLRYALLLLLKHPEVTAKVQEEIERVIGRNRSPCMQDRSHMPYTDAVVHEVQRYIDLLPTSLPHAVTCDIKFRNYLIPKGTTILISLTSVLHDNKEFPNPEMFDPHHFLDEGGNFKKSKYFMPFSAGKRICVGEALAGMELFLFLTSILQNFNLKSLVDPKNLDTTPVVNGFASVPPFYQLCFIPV
# Measles CPE – compounds protecting cells from measles virus cytopathic effect, primary screen, measles RdRp inhibitor project, single point, MLSMR library, absorbance; protection (pct of control), % at 4 µM; Measles virus-infected cells, CPE protection; actives 1.5% (n = 140,000); AID 841, 2007; in the data active means protection mostly above about 24%, no sharp cut-off; inactive means mostly below about 26%
# CYP2C19 act – human CYP2C19 activators, primary screen, biochemical, luminescence; Cytochrome P450 2C19 (Homo sapiens), P33261; recombinant CYP2C19, luciferin-H EGE luminescence; hits give high values; 0 = fully inhibited enzyme, 1 = untreated enzyme; activation factor at 5 µM; 96,000 tested, under 10 active;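 active means activation factor of at least 2 at 5 µM in the primary screen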;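 further: 0 = wells with 2.5 mM tranylcypromine and 1 = vehicle-only wells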
# CYP2C19 inh – blockers of cytochrome P450 2C19 activity – biochemical, luminescence, ADME assay, primary screen. P33261. actives 21% (n = 96,000). inhibition, % at 5 µM. AID 778, 2007. CYP2C19 Supersomes, luciferin-H EGE luminescence, 30 min;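 active means CYP2C19 inhibition above a set limit at 5 µM in the primary screen, cut at about 50% in these data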;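 further: plate controls were negative control wells for no effect and 2.5 mM tranylcypromine positive control for full effect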
# CYP2C9 inhib – blockers of cytochrome P450 2C9 activity – biochemical, luminescence, ADME assay, primary screen. CYP2C9 Supersomes, luciferin-H conversion. AID 777, 2007. P11712. inhibition, % at 5 µM. actives 20% (n = 96,000);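 active means blocking of liver enzyme CYP2C9 beyond about 50% at 5 µM, limit read from the data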
# * marks the source's active call; other numbers are inactive results; · = no result shown. Rows were chosen to be rich in hits. Some 22% of all compounds tested hit in one or more screens of this group.
SMILES,CYP2C9 activ,Measles CPE,CYP2C19 act,CYP2C19 inh,CYP2C9 inhib
O=C(Nc1ccc2oc(-c3ccncc3)nc2c1)c1cccs1,0.2,42*,0.7,28,85*
O=C1NCCN1Cc1ccccc1,0.9,9,1,-2,6
O=C(Nc1cc(S(=O)(=O)N2CCOCC2)ccc1N1CCOCC1)c1cnccn1,·,3,·,·,·
Cn1c(Cc2ccccc2)nnc1SCC(=O)N1CCCCC1,·,35,·,·,·
COc1ccc(CN(C(=O)CSc2nnc(-c3ccc(F)cc3)o2)c2ccc(F)cc2)cc1,0.3,15,0.5,54*,68*
Cc1ccc(-c2noc(CN(C(=O)CCN3C(=O)c4ccccc4C3=O)C(C)C)n2)cc1,0.7,12,0.8,24,31
CC1=CC(C)(C)N2C(=O)C3(C(C#N)=C(N)OC4=C3C(=O)CCC4)c3c(C)c(C)cc1c32 (stereo not drawn),0.9,4,1.1,-9,13
COc1ccccc1C(=O)CSc1n[nH]c(N)n1,3*,4,0.9,8,-203
CC1CCCC(NC(=S)NC(=O)c2ccccc2Br)C1C (stereo not drawn),·,6,·,·,·
COc1ccc(CSc2nnc(Cc3sc(-c4ccccc4)nc3-c3ccccc3)o2)cc1,0.3,7,0.9,6,67*
O=C1Cc2ccccc2C(=O)N1CCc1ccccc1,1,9,0.5,52*,2
Cc1ccc(-c2nn3c(C)nnc3s2)cc1NCc1c(F)cccc1Cl,0.3,3,0.3,68*,74*
COC(=O)c1[nH]c2c(c1C)C(=O)CC(c1cc(OC)ccc1OC)C2 (stereo not drawn),0.7,13,0.9,5,30
COc1ccc(NC(=O)CCCCn2c(=O)[nH]c3ccccc3c2=O)cc1,0.3,10,0.6,35,66*
O=C(c1ccco1)N1CCN(C(=O)C2Cc3ccccc3CN2S(=O)(=O)c2ccc(F)cc2)CC1 (stereo not drawn),0.6,5,0.2,76*,38
N/C(=N\OC(=O)Nc1ccccc1)c1ncc(C(F)(F)F)cc1Cl,0.8,4,0.7,34,23
O=C(NCCCN1CCN(Cc2ccccc2)CC1)c1nnc(Cc2c(F)cccc2Cl)o1,0.4,39*,0.7,34,56*
CCCC(=O)N1CC(=O)Nc2ccc(F)cc2C1c1ccccc1 (stereo not drawn),1,28,0.9,6,4
COc1ccc(-c2ncncc2-c2csc(C)n2)c(O)c1OC,0.5,4,0.4,63*,52*
COc1ccc(C)cc1S(=O)(=O)N(C)CC(=O)Nc1ccc2c(c1)OCCO2,0.2,·,0.6,39,83*
O=C1CSC(c2ccccc2F)N1c1cc(Cl)ccc1O (stereo not drawn),1.3,18,0.2,84*,-34
CCc1ccc(N2CC(C(=O)Nc3nnc(CC)s3)CC2=O)cc1 (stereo not drawn),0.7,27,1.2,-18,26
C=CCn1c(SCC(=O)NC(=O)NCCC)nnc1C1CCCCC1,0.3,20,0.4,58*,66*
CCOc1ccc(Br)cc1CC(=O)O,·,11,·,·,·
C=CCn1c(CCNC(=O)c2cccs2)nnc1SCC(=O)c1ccc(Br)cc1,0.3,4,0.5,51*,72*
SMILES,CYP2C9 activ,Measles CPE,CYP2C19 act,CYP2C19 inh,CYP2C9 inhib
Cn1c(SCc2ccccc2Cl)nc2ccccc21,1.3,15,0.3,73*,-28
O=[N+]([O-])c1cccnc1N1CCC(c2cc(-c3ccc(Cl)cc3Cl)n[nH]2)CC1,0.1,7,0.6,37,85*
Cn1c(=O)cc(SCC(=O)NCCC2=CCCCC2)c2ccccc21,·,15,·,·,·
CCC1(C)CC(c2nc(-c3ccc(OC)cc3)cs2)CCS1 (stereo not drawn),·,4,·,·,·
C=CCOC(=O)C1=C(C)OC(N)=C(C#N)C1c1ccc(OC)c(CSc2ccccn2)c1 (stereo not drawn),·,13,·,·,·
COc1ccc(C(=O)Nc2ccc3c(c2)C(=O)c2ccccc2C3=O)cc1OC,·,7,·,·,·
O=C(NCc1ccccc1Cl)c1ccc2nc[nH]c2c1,·,9,·,·,·
CCn1c(SC(=O)NC2CCCCC2)nnc1-c1cccs1,0.8,5,0.5,53*,25
N#Cc1ccc(OCC(=O)Nc2ccccc2NS(=O)(=O)c2cccs2)cc1,·,5,·,·,·
O=C(CNC(c1ccccc1)c1ccccc1)Nc1ccccc1-c1ccccc1,·,9,·,·,·
O=C(NC(=S)N1CCN(c2ccc([N+](=O)[O-])cc2Cl)CC1)c1ccco1,·,11,·,·,·
CCc1c(C(=O)Nc2ccncc2)csc1C,0.2,10,0,98*,84*
Cc1cccc(NC(=O)Cn2c(=O)n(CCc3c[nH]c4ccccc34)c(=O)c3cccnc32)c1,·,11,·,·,·
COc1ccc(S(=O)(=O)N2CCN(C)CC2)cc1C,1.5,5,0.9,14,-46
COC(=O)c1[nH]c2ccccc2c1NC(=O)CN1CCN(Cc2ccc3c(c2)OCO3)CC1,0.6,3,0.5,51*,41
CC12CC3CC(C)(C1)CC(C(=O)NC1=NCCS1)(C3)C2,1.1,5,0.4,58*,-9
CC(C)CNC(=O)c1cccc(C(=O)NCC(C)C)c1,0.7,15,0.6,38,33
O=C(Cn1cccc1)N1CCc2ccccc21,1,100*,0.9,7,-1
CCOC(=O)c1ccc(S(=O)(=O)NNC(=O)COc2ccccc2C)cc1,·,12,·,·,·
Cc1ccc(C)c(-n2nnnc2SCC(=O)NCCC2=CCCCC2)c1,0.6,5,0.2,76*,40
CC(NC(=O)C(=O)NN=C1CCCCCCC1)c1ccccc1 (stereo not drawn),1.1,9,1.1,-7,-7
Cc1cc2ncn(CCOc3ccccc3C#N)c2cc1C,0.5,13,0.2,77*,51*
CCc1nn(-c2ccccc2)c(N)c1-c1ccc(OC)c(OC)c1,1.7,25,1,3,-68
CCOc1ccccc1NC(=O)C1CCCN(C(=O)NCc2ccccc2)C1 (stereo not drawn),1.8,13,0.5,51*,-78
CCC(=O)N1CCN(c2ccc(Cl)cc2NC(=O)Cc2ccccc2)CC1,0.2,1,0.2,83*,79*
Cc1cccc(C)c1NC(=O)C1(N2C(=O)CC2c2ccccc2)CCCCC1 (stereo not drawn),·,3,·,·,·
COc1ccccc1C1CC(c2ccc(F)cc2)Nc2ncnn21 (stereo not drawn),1.1,0,0.6,42,-6
COc1ccccc1-c1cc(C(=O)NCc2cccs2)no1,2.3*,16,1,5,-126
